This passage reports growth inhibition and condensed nuclei results from PubChem BioAssay AID770 (SRMLSC, 2007).

Hit rate of the full screen: of about 3,300 compounds, fewer than 10 were called active.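 How the source made its calls: active means growth inhibition above 90% in viable cell count at a single dose; inactive means growth inhibition below 90%.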 A selection follows.

A short description of the assay: HT29 colon tumor cell growth inhibition, primary screen, imaging, high content imaging, 24 h, CellTiter-Glo (AID 770).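 On condensed nuclei: share of cells whose nuclear area falls below control median minus 1.5 SD.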 The settings on record: HT29 cell number by imaging, at 10 µM, stronger effect = higher value; for condensed nuclei: measured here: percent cells with condensed nuclei.
Setting [1] is: measured here: ATP CellTiter-Glo viability.

On to `C=CCOc1ccc(C2/C(=C(\O)c3ccc(F)cc3)C(=O)C(=O)N2CCCN(C)C)cc1` (centres undefined), for which the growth inhibition is 12.6% (inactive) and the condensed nuclei turned out to be 0.82%. Further, under setting [1], the growth inhibition came out at -2.77%.
For `COc1cccc2c1C(=O)c1c(O)c3c(c(O)c1C2=O)C[C@@](O)(C(C)=O)C[C@@H]3O[C@H]1C[C@H](N)[C@H](O)[C@H](C)O1`, the growth inhibition was 96.9% (active) and the condensed nuclei came to 8.82%. Besides, the growth inhibition under setting [1] came to 33.6%.
For `CCOC(=O)C1CCN(c2nc3ccccc3nc2C(C#N)C(=O)OC(C)COC)CC1` (centres undefined), the growth inhibition is -2.37% (inactive) and the condensed nuclei amounted to 15.8%. In addition, the growth inhibition under setting [1] is 11.6%.
For `CC1(C)Cc2c(sc3c2C2=NCCN2C=N3)CS1`, in that order: 8.06% (inactive), 5.47% and 0.86%.
With `COC(=O)c1n[nH]c2ccccc12`, the growth inhibition was 52.2% (inactive) and the condensed nuclei came to 5%. The growth inhibition under setting [1] turned out to be 8.18%.
Taken in the same sequence, the figures for `CCOC(=O)c1[nH]c2cc3c(cc2c1NC(=O)CN1CCC(C)CC1)OCO3` were 37.9% (inactive), 3.55% and 20%.
For `CC1(C)CC(=O)C2=C(C1)N(Cc1ccco1)C(=O)C2(O)C(F)(F)F` (centres undefined), the growth inhibition is 11% (inactive) and the condensed nuclei was determined as 2.44%. Also, the growth inhibition under setting [1] was -21.1%.
`CCOC(=O)CSc1nc(N)c(C#N)c(-c2ccc(OC)cc2)c1C#N`: the growth inhibition is -7.67% (inactive) and the condensed nuclei was determined as 3.97%. Moreover, the growth inhibition under setting [1] was -12.5%.
As for `N#CC1=C2SCC(O)(c3ccccc3)N2C(=O)CC1c1ccccc1` (centres undefined), the growth inhibition is 90.7% (active) and the condensed nuclei amounted to 46%. Also, the growth inhibition under setting [1] was 28.5%.
As for `CCCCSc1nnc(-c2ccc(NC(C)=O)cc2)n1C`, the growth inhibition is 14.5% (inactive) and the condensed nuclei was determined as 2.33%. The growth inhibition under setting [1] is 6.32%.
In the case of `CC(=O)N1CC=C2C(C#N)=C(N)C(C#N)(C#N)[C@H](c3ccoc3)[C@H]2C1`, the growth inhibition was 6.78% (inactive) and the condensed nuclei came to 3.16%. In addition, the growth inhibition under setting [1] is -12.8%.
Consider `Cc1ccc(N2C(=O)CC3(CC4C=CC3C4)C2=O)cc1` (centres undefined), for which the growth inhibition is -2.66% (inactive) and the condensed nuclei was 2.87%. Moreover, under setting [1], the growth inhibition is 9.8%.
On to `COC(=O)c1ccc(C2/C(=C(/O)c3ccc(OC)cc3)C(=O)C(=O)N2c2cc(C)on2)cc1` (centres undefined), for which the growth inhibition was 8.36% (inactive) and the condensed nuclei was 3.44%. Moreover, the growth inhibition under setting [1] was found to be 6.44%.
Consider `COc1ccc(C2C(C(C)=O)=C(O)C(=O)N2c2nccs2)cc1OC` (centres undefined), for which the growth inhibition is 6.29% (inactive) and the condensed nuclei is 3.31%. Also, the growth inhibition under setting [1] was -2.95%.
As to `O=S(=O)(c1cccc2nsnc12)N1CCN(C/C=C/c2ccccc2)CC1`, the growth inhibition is -27% (inactive) and the condensed nuclei worked out at 4.32%. Moreover, under setting [1], the growth inhibition was determined as 4.18%.
Regarding `O=C(C/C(=N/O)c1ccccc1O)C(F)F`, the growth inhibition was -0.96% (inactive) and the condensed nuclei worked out at 1.25%. Further, under setting [1], the growth inhibition came out at -14.3%.
For `COc1cccc(NC(=O)c2cc(C(=O)Nc3cccc(OC)c3)n(C)n2)c1`, the growth inhibition was -5.68% (inactive) and the condensed nuclei is 6.71%. The growth inhibition under setting [1] is 22.7%.
`Nc1nonc1-c1noc(N2CCOCC2)n1`: the growth inhibition is -12.5% (inactive) and the condensed nuclei came out at 1.72%. For the same molecule, under setting [1], the growth inhibition is -12.3%.
In the case of `CNC(=O)CC(C(=O)O)c1ccc(OC(C)C)cc1` (centres undefined), the growth inhibition is 14% (inactive) and the condensed nuclei was determined as 2.97%. Besides, the growth inhibition under setting [1] was 5.18%.
For `Cc1cc(C)n(Cc2cc(C)c(Cn3nc(C)cc3C)cc2C)n1`, the growth inhibition is -26.1% (inactive) and the condensed nuclei is 2.58%. Also, the growth inhibition under setting [1] was -2.81%.
Taken in the same sequence, the figures for `CCc1cc(=O)oc2cc(C)c(CN3CCCC3)c(O)c12` were 22.4% (inactive), 4.19% and 0.04%.
For `CCN(CC)c1ccc(C2Nc3cccc4cccc(c34)N2)c(O)c1`, in that order: 39.6% (inactive), 9.18% and 11.2%.
`C=C(C)CSC1=C(C#N)C(c2ccsc2)CC(=O)N1` (centres undefined): the growth inhibition is -9.27% (inactive) and the condensed nuclei stood at 1.96%. Also, the growth inhibition under setting [1] was -4.29%.
Take `CN1CCN(/C=N/c2sc3c(c2C#N)CCCCC3)CC1`: the growth inhibition was 45.9% (inactive) and the condensed nuclei came to 4.6%. For the same molecule, under setting [1], the growth inhibition was 15.9%.
`CC1(C)CC(=O)C=C(NCCO)C1`: the growth inhibition is 25.6% (inactive) and the condensed nuclei was found to be 3.37%. Further, under setting [1], the growth inhibition came to 9.68%.
Consider `CSc1nc(N2CCCC2)c2c(c1C#N)CC(C)(C)OC2`, for which the growth inhibition is -22.4% (inactive) and the condensed nuclei amounted to 2.73%. Moreover, under setting [1], the growth inhibition amounted to -13.8%.
Taken in the same sequence, the figures for `CCCCCCSC1=C(C#N)C(c2ccccc2)CC(=O)N1` (centres undefined) were -14.4% (inactive), 3.36% and -7.19%.
For `Cc1cccc(C)c1NC(=O)CSCC(=O)c1ccc(O)c(O)c1`, the growth inhibition is 24.8% (inactive) and the condensed nuclei was found to be 7.02%. The growth inhibition under setting [1] was -2.15%.
On to `CC(C)Cc1nc(N2CCN(C(=O)Cc3ccccc3)CC2)c(C#N)c2c1COC(C)(C)C2`, for which the growth inhibition was -45.4% (inactive) and the condensed nuclei was 0.93%. The growth inhibition under setting [1] is -6.01%.
With `CN(C)CCCN(CCCNC(=O)/C=N/O)Cc1ccccc1`, the growth inhibition was -11.9% (inactive) and the condensed nuclei is 2.84%. Moreover, under setting [1], the growth inhibition is -9.76%.
Taken in the same sequence, the figures for `O=C(NCc1ccccn1)c1ccc(=O)oc1` were 3.8% (inactive), 2.33% and -10.6%.
On to `Nc1nnc(CSCc2ccc(F)cc2)s1`, for which the growth inhibition is -13.9% (inactive) and the condensed nuclei was determined as 3.43%. Also, the growth inhibition under setting [1] is -8.17%.
In the case of `CCC(NC(=O)Nn1cnnc1)(C(F)(F)F)C(F)(F)F`, the growth inhibition is 3.51% (inactive) and the condensed nuclei was determined as 2.8%. Besides, the growth inhibition under setting [1] is -0.07%.
Taken in the same sequence, the figures for `Cc1ccc(C2C(C(=O)c3cc4ccccc4o3)=C(O)C(=O)N2CCN(C)C)o1` (centres undefined) were -17.9% (inactive), 2.37% and -1.01%.
Take `CCSc1nnc(NC(=O)C(CC)(C(F)(F)F)C(F)(F)F)s1`: the growth inhibition was 3.79% (inactive) and the condensed nuclei was found to be 3.03%. Further, the growth inhibition under setting [1] is -3.56%.
For `CC1(C)CC(=O)C2=C(C1)N(Cc1ccco1)C(=O)C2(NC(=O)c1cccnc1)C(F)(F)F` (centres undefined), in that order: 18.6% (inactive), 1.91% and -14.4%.
For `COc1ccc(N2CCN(c3oc(COc4ccc(Cl)cc4)nc3C#N)CC2)cc1`, in that order: 22.4% (inactive), 2.73% and 12.5%.
On to `COc1ccc2c(c1OC)C(=O)N1c3ccccc3SC21` (centres undefined), for which the growth inhibition is -18.9% (inactive) and the condensed nuclei came to 2.15%. Also, the growth inhibition under setting [1] is -15.6%.
